PostGolgi yeast – growth inhibition of a yeast mutant, post-Golgi transport screen; post-Golgi transport phenotypic cell assay; inhibition, % at 10 µM; 0.9% of 98,000 active; AID 739;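 further: yeast cells grown in 1536-well plates; yeast grown about 18 h at 30C before absorbance read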
CYP2C19 inh – blocks human cytochrome P450 2C19 | P33261 | CYP2C19 Supersomes, luciferin-H EGE luminescence, 30 min | inhibition, % at 5 µM | 21% of 96,000 active;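 active means CYP2C19 inhibition above a set limit at 5 µM in the primary screen, cut at about 50% in these data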
Target sequence (P33261 whole entry, looked up): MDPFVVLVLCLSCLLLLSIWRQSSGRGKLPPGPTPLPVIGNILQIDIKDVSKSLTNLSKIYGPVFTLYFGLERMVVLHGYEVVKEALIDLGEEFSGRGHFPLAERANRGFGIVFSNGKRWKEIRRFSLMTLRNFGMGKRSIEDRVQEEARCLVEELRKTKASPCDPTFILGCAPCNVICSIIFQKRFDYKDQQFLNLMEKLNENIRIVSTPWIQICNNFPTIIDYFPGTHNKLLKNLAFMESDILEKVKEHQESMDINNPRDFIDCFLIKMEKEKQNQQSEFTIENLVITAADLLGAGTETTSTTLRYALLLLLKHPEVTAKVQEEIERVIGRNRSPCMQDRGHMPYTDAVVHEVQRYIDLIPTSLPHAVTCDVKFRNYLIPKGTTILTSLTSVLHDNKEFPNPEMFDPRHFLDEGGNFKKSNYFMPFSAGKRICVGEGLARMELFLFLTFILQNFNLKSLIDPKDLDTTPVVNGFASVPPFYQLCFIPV
CYP2C9 act – increases human cytochrome P450 2C9 activity; P11712; recombinant CYP2C9, luciferin-H conversion, luminescence; stronger effect = higher value; factor 1 = untreated enzyme, 0 = blocked; activation factor at 5 µM; 1.4% of 96,000 active;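 active means activation factor of 2 or more for CYP2C9 at a 5 µM dose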
CYP2C9 inh – inhibitors of human CYP2C9; AID 777; inhibition, % at 5 µM; 20% of 96,000 active; CYP2C9 Supersomes, luciferin-H conversion, luminescence;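 active means blocking of liver enzyme CYP2C9 beyond about 50% at 5 µM, limit read from the data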
PostGolgi ctrl – yeast control strain growth, post-Golgi counter-screen. efflux-deficient yeast background strain, growth absorbance A615, 16 h. inhibition, % at 10 µM. 5% of 98,000 active. AID 738
CYP2C19 act – cytochrome P450 2C19 (human) activation; recombinant CYP2C19, luciferin-H EGE luminescence; stronger effect = higher value; 0 = fully inhibited enzyme, 1 = untreated enzyme; activation factor at 5 µM; 96,000 tested, under 10 active;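 active means activation factor of at least 2 at 5 µM in the primary screen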
Each line names hits and unclear results; the compound was inactive in the other large screens. Hits are enriched below; roughly 32% of the tested compounds scored in any of these assays. Unless noted, no stated cut-off is given here; in the data, active means inhibition above about 30%; inactive means the rest.

Clc1ccccc1OCc1nnc(-c2ccccc2Br)o1	CYP2C9 act 2.1
CCN(CC)S(=O)(=O)c1cc(C(=O)Nc2ccncc2)ccc1Cl	CYP2C19 inh 100, CYP2C9 inh 100
O=C(CCSc1nc2ccccc2o1)N1CCOCC1	none (no result: CYP2C19 inh, CYP2C9 act, CYP2C9 inh, CYP2C19 act)
O=C(Nc1ccccc1Cl)c1cccc(COc2cc(Cl)ccc2Cl)c1	none
COc1ccc2c(c1)Cc1sc(NC(=O)c3ccco3)nc1-2	none
Clc1ccc2[nH]cc(-c3nnnn3-c3ccc4ccccc4c3)c2c1	none
Cc1ccc(C(=O)Nc2ccc(Br)c(C(F)(F)F)c2)cc1	PostGolgi yeast 35.6
c1cncc(CNC2CCCc3ccccc32)c1 (stereo unspecified)	none
O=C(CCN1C(=O)C2CC=C(Cl)CC2C1=O)NCc1ccco1 (stereo unspecified)	none
CCCCc1ccc(NC(=O)COCC)cc1	none
Cc1cccc(NC(=O)N(Cc2nc3ccccc3c(=O)[nH]2)C2CCCC2)c1	none (no result: CYP2C9 act, CYP2C9 inh)
CCOC(=O)c1[nH]c(C)c(C(=O)N2CCN(c3cccc(Cl)c3)CC2)c1C	CYP2C19 inh 68, CYP2C9 inh 88
CCc1c(C(=O)N2CCN(c3ccccc3F)CC2)[nH]c(C)c1C(C)=O	none
O=C(CN1CCC(Cc2ccccc2)CC1)NC(=O)NCc1ccco1	CYP2C19 inh 58
CCOC(=O)Nc1ccc2c(c1)N(C(=O)C(C)N1CCCC1)c1ccccc1CC2 (stereo unspecified)	none
Cc1cccc(N2CCN(S(=O)(=O)c3ccc(S(=O)(=O)N4CCCC4)cc3)CC2)c1C	none
CCc1[nH]c(=O)c(C#N)c2c1COC(C)(C)C2	none
O=C1[C@H]2[C@@H](C(=O)N1c1cc(Cl)cc(Cl)c1)[C@]1(C(=O)Nc3ccccc31)N1CCC[C@@H]21	CYP2C19 inh 52, CYP2C9 inh 90
CCCCNC(=O)c1onc(CSc2cccc(C)c2)c1C(=O)O	CYP2C9 inh 76
COc1ccc(NC(=O)c2ccccc2F)cc1Cl	none
Cc1cc(NC(=O)NC(=O)c2cccc(OC(F)(F)C(F)F)c2)n[nH]1	PostGolgi ctrl 33.4
CC(=O)c1ccc(OCCCC(=O)OCc2nnc(-c3ccc(Cl)cc3)o2)cc1	CYP2C9 act 2
O=C1c2ccccc2C(=O)N1CCc1nc(-c2ccncc2)no1	CYP2C19 inh 97, CYP2C9 inh 72
O=C(Nc1ccncc1)Nc1ccc(F)cc1F	CYP2C19 inh 97, CYP2C9 inh 83
CCOC(=O)C1CCCN(S(=O)(=O)c2ccc(F)c(C(=O)Nc3ccc(F)c(F)c3)c2)C1 (stereo unspecified)	CYP2C19 inh 58.6, CYP2C9 inh 60.3
Cc1ccc(S(=O)(=O)N(C)CC(O)Cn2c3ccccc3c3ccccc32)cc1 (stereo unspecified)	CYP2C9 inh 87.5, PostGolgi ctrl 79.7
O=C(NC1CCCCC1)C1CCN(c2cnccn2)CC1	none
C=CCn1c2ccccc2c2nnc(SCc3ccc4nonc4c3)nc21	CYP2C19 inh 84, CYP2C9 inh 84
COc1ccc(OC)c(C2=NOC(C(=O)N3CCCc4ccccc43)C2)c1 (stereo unspecified)	CYP2C9 act 2.4
O=C(CCSc1ccccc1)NCC1CCCO1 (stereo unspecified)	CYP2C19 inh 72
COc1ccc(C(=O)NCc2ccccc2OC)c(OC)c1	CYP2C19 inh 55.6, CYP2C9 act 2.6
CCC(C)NS(=O)(=O)c1ccc(S(=O)(=O)N(CC(=O)Nc2ccccc2)CC2CCCO2)cc1 (stereo unspecified)	CYP2C9 inh 92.2
CCOC(=O)n1c(=O)oc2cc(S(=O)(=O)N3CCOCC3)ccc21	none
CSc1nnc2c3c4c(sc3nc(-n3nc(C)cc3C)n12)COC(C)(C)C4	none
O=C(COc1ccccc1)N(CCc1ccccc1)c1nc(-c2ccc(F)cc2)cs1	CYP2C9 inh 80.6
CC(C)Nc1nc(Oc2cccc(Cl)c2Cl)cc(C(F)(F)F)n1	CYP2C19 inh 71.4
CCOC(=O)Cc1csc(NC(=O)CN2C(=O)c3ccccc3S2(=O)=O)n1	none
COc1cccc(NC(=O)CSCc2n[nH]c(=O)[nH]2)c1	none
CCSc1nc(C)cc(Oc2ccc(=O)n(C)n2)n1	none
CCOC(=O)C(=O)/C(C#N)=C/Nc1ccccc1	none
CCOc1ccc(CCn2c(-c3ccco3)nc3ccccc3c2=O)cc1OCC	CYP2C19 inh 79
CC(C)(C)C1CCC2(CC1)C(C#N)=C(SCC(=O)NC1CCCCC1)NC(=O)C2C#N (stereo unspecified)	CYP2C9 inh 91.6
CCOC(=O)C1CCN(C(=O)c2ccc(OCC)c(OCC)c2)CC1	none
COC(=O)CSc1nc2sc3c(c2c(=O)n1C1CCCCC1)CCN(C)C3	CYP2C19 inh 78, CYP2C9 inh 52

Bioassay records from PubChem.
